Assay results published in PubChem BioAssay (NCI).
Values joined by “and” are separate entries in the source; they are usually repeats but may differ in a detail not shown here. Equal values may be shown once. This is part of a sample that, as a whole, favours compounds with a hit. Of some 83,000 tested, about 20% had one in any assay.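 Plates (96-well) were seeded with cells, treated with compound at one concentration, and incubated for 48 hours before percent growth was determined.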 Active and inactive are the calls of the source.

The molecules below were run on NCI-H322M lung (assay: NCI-60 one-dose screen, 48 h (100 = growth as untreated, 0 = no growth, -100 = all killed)). Conditions: 10 µM unless noted.
Protocol: Growth inhibition of the NCI-H322M human Non-Small Cell Lung tumor cell line is measured as a screen for anti-cancer activity. Cells are grown in 96 well plates and exposed to the test compound for 48 hours. Compounds are tested at a single concentration, which is 10^-5 M for most compounds. The reported endpoint is percent growth (GI% or GIPRCNT), where numbers from 0 - 100% represent growth inhibition, and numbers from -100% - 0 represent cell death. For example, a value of 40 represents 60% growth inhibition. A value of 0 means no net growth occurred over the course of the experiment. A value of -40 indicates 40% of cells at the beginning of the experiment died by the end of the experiment. A value of -100 means all cells are dead at the end of the experiment.
NCI-60 Human Tumor Cell Lines Screen was performed using the standard one-dose NCI protocol, which is described in more detail at https://dtp.cancer.gov/discovery_development/nci-60/default.htm.
Compounds with GIPRCNT values below 10 were considered active. Activity score was based on GIPRCNT using the following formula: […]
Score is 0 for GIPRCNT values of 100 or above, 50 for GIPRCNT values of 0, and 100 for GIPRCNT values of -100.

SMILES	growth
COc1ccc2c(c1)N=c1c-2cc2c(O)[nH]c(=S)n2c1=O	78.1% (inactive)
O=C(COc1ccc(/C=C2/C(=O)Nc3ccc(Cl)cc32)cc1)Nc1ccc(Br)cc1	0.856% (active)
O=C1Nc2ccccc2/C1=C/C(=O)c1cc2ccccc2oc1=O	102% (inactive)
Cc1ccc(C(C)C)cc1Oc1cccc(-c2c(-c3ccc(C(F)(F)F)cc3)ncn2C2CCNCC2)n1	-98.4% (active)
COc1sc(/C=N/NC(=O)c2[nH]c3ccc(Br)cc3c2-c2ccccc2)cc1Cl	13.3% (inactive)
Cn1cc(-c2cc(N)n3nc(-c4c[nH]c5ccc(Cl)cc45)cc3n2)c2cccnc21	-83.6% (active)
COc1c(B(O)O)cc(F)cc1-c1nc2ccc3[nH]ncc3c2c2c1COCC2	78.4% (inactive)
COc1c(B(O)O)cc(F)cc1-c1nc2c(F)cc3[nH]ncc3c2c2c1CCCC2	12.6% (inactive)
C/C(=N/O)c1ccc(NC(=O)CSc2nnc(-c3ccc(-c4nc5ccc(Cl)cc5[nH]4)cc3)o2)cc1	3.18% (active)
CN(CCSSCCN1CCOCC1)C(=O)Oc1cc2c(c3ccccc13)[C@H](CCl)CN2C(=O)c1cc2cc(OCCCN3CCC3)ccc2[nH]1	-3.1% (active)
O=C(CSc1nnc(-c2ccc(-c3nc4ccccc4[nH]3)cc2)o1)Nc1ccc(Cl)cc1	61.5% (inactive)
COc1ccc(-c2cc(-c3cc(C(C)C)c(O)cc3C)nn2-c2ccc(S(N)(=O)=O)cc2)cc1	72.3% (inactive)
O=C1Nc2cc(-c3ccc(NS(=O)(=O)c4ccc([N+](=O)[O-])cc4)cc3)ccc2/C1=C/c1ccc[nH]1	62.2% (inactive)
Cc1nc(Nc2ccccn2)sc1C1=NNC(c2ccccc2F)C1 (stereo not given)	89.1% (inactive)
N#CCc1nnc(NC(=O)c2ccc(-n3c(=O)[nH]c4ccccc4c3=O)cc2)s1	101% (inactive)
NC(=O)c1ccc(-c2ccc3ncnc(N4CCc5cc(F)c(Cl)cc54)c3c2)cn1	24.1% (inactive)
COc1ccc(-c2nnc3c(/C=C/c4ccc(Br)cc4)nc4ccccc4n23)cc1	96.5% (inactive)
O=C(Nc1ccc(F)cc1)Nc1nc2ccc([N+](=O)[O-])cc2s1	7.52% (active)
COc1ccc(-c2cc(C(=O)N=Nc3c(O)[nH]c4ccc(Cl)cc34)c3ccccc3n2)cc1OC	102% (inactive)
Cc1ccc(-c2cc(-c3ccccc3)[nH]c(=O)c2C#N)cc1	91.2% (inactive)

SMILES	growth
CC(=O)Nc1cccc(-n2c(COc3ccc(I)cc3)nc3ccccc32)c1	102% (inactive) and 107% (inactive)
COC(=O)c1cc(C(C)=O)n2c3ccccc3c3ccccc3c12	104% (inactive)
CN(C)CCCNC(=S)Nc1ccc(/C=C/c2ccc(Cl)cc2)cc1	-95% (active)
COc1c2c(cc3c1C(CCc1ccccc1)N(C)CC3)OCO2 (stereo not given)	28.7% (inactive)
O=C(Nc1ccc(S(=O)(=O)N2CCCCC2)cc1)C(Cl)Cl	114% (inactive)
O=C(c1cc2cc(OCCCN3CCC3)ccc2[nH]1)N1C[C@@H](CCl)c2c1cc(OCc1ccccc1)c1ccccc21	-23.5% (active)
CCCn1c(NC(=O)c2cccc(C(N)=O)c2)nc2ccc(CN3CCCCC3)cc21	82% (inactive)
CN(C)c1nc(NCCNS(=O)(=O)c2ccc(C(=O)/C=C/c3ccc(C(F)(F)F)cc3)cc2)nc(N2CCOCC2)n1	72% (inactive)
Cn1cc(-c2cc(N)n3nc(-c4c[nH]c5ccccc45)cc3n2)c2cc(Cl)ccc21	-35.3% (active)
COc1ccccc1NC(=O)c1ccc(NC(=O)CCl)s1	94.1% (inactive)
CNc1nc2ccccc2n2c(-c3ccc(O)c(O)c3)cnc12	38.8% (inactive)
Cc1ccc2c(c1)/C(=C/C(=O)c1cc3ccccc3oc1=O)C(=O)N2	101% (inactive)
O=C(Cn1c(/C=C/c2ccc([N+](=O)[O-])cc2)nc2ccccc2c1=O)Nc1ccccc1	67.2% (inactive)
Cn1cc(-c2cc(N)n3nc(-c4c[nH]c5ccccc45)cc3n2)c2cc(F)ccc21	65.1% (inactive)
O=C(Cn1c(-c2ccccc2)nc2ccccc21)N=Nc1c(O)[nH]c2ccc(Br)cc12	-6.14% (active)
Cc1ccc2nc(NC(=O)Nc3cccc(Cl)c3)sc2c1	93.7% (inactive)
O=c1[nH]c2ccccc2cc1CSc1ccccc1Nc1nccc(-c2ccc3c(c2)OCO3)n1	87.7% (inactive)
CN1CCN(CCS(=O)(=O)Nc2cc(-c3ccc4ncnc(Nc5ccc(F)c(Cl)c5)c4c3)cnc2Cl)CC1	-15.5% (active)
CCc1ccc(SC2c3cc(OC)ccc3Oc3nc(N)c(C#N)c(N)c32)cc1 (stereo not given)	-48% (active)
O=C(N/N=C/c1ccc(B(O)O)s1)c1[nH]c2ccc(Br)cc2c1-c1ccccc1	-79.1% (active)
